An excerpt weighted towards active compounds, which were near 7.2% of everything screened.
SUMO Mot1 rescue: SUMOylation pathway inhibition by Mot1-301 growth rescue | S. cerevisiae Mot1-301 growth rescue, ATP luminescence, 38.5C; percent above DMSO median, 100 means doubled | growth rescue, % at 18.8 µM | 320,000 compounds, 1% hits | AID 2716;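 active = every valid replicate shows activation above 250% relative to neutral control wells; inactive = the rest, any valid replicate at or below 250%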
AHR activator: activates the human aryl hydrocarbon receptor; P35869; AHR-responsive luciferase reporter cells, luminescence; activation, % at 5 µM; 320,000 compounds, 2.5% hits; in the data active = activation above about 47%
Target sequence (P35869 whole entry, looked up): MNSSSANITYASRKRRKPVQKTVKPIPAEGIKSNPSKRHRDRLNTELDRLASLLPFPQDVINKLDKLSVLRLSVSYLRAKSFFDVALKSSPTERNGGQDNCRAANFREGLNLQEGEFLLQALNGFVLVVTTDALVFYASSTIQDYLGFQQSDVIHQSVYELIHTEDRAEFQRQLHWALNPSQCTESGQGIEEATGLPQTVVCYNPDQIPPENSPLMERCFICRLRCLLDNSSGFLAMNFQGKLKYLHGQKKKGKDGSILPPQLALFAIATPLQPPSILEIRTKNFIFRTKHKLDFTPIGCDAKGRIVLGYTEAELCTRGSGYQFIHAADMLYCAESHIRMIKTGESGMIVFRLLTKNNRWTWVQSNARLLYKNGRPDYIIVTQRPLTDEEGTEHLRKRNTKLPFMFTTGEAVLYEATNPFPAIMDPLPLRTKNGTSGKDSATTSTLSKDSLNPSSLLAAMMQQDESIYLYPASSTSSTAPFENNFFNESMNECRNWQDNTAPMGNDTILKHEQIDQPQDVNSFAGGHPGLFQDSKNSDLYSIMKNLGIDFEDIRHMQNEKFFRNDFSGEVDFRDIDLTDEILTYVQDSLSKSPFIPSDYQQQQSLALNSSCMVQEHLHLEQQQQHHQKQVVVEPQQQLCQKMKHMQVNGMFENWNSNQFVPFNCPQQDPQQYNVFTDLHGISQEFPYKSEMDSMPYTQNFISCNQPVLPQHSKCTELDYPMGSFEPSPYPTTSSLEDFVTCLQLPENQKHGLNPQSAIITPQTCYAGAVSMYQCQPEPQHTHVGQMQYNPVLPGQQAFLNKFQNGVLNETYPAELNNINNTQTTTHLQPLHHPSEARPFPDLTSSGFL
VLA-4 inh: inhibition in a human VLA-4 binding assay. P13612. VLA-4 expressing cells, ligand binding flow cytometry. inhibition, % (about 7 µM as worked out from the volumes in the protocol). 330,000 compounds, 0.2% hits; in the data active = inhibition above about 50%
A1 inh: inhibitors of the anti-apoptotic protein A1, read as caspase activation. MEF A1-2A-BIM cells, Caspase-Glo 3/7 luminescence, 3 h; percent of clofoctol response, vehicle zero. AID 2462. 330,000 compounds, 0.066% hits. caspase activation, % (no concentration beside the values);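 active = over half of replicate activation scores above 10%, or exactly half above 10 with the replicate mean above 10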
Efflux pump mplx: antifungal efflux pump inhibition, Nile Red retention | S. cerevisiae Candida pump triplex | inhibition, % at 10 µM | 330,000 compounds, 0.44% hits | AID 485275;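 active = plate passing quality check with inhibition over a set limit, or well fluorescence over plate mean plus 4 SD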;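 note: Nile Red retained in pooled yeast measured as flow cytometry median fluorescence; higher means more Nile Red kept so more efflux inhibition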
ALR inh: human ALR oxidase inhibition via reduced H2O2. purified ALR, DTT oxidation, H2O2 HRP-luminol luminescence. inhibition, % (no concentration beside the values). 290,000 compounds, 3.8% hits. AID 485317;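 active = mean replicate inhibition above about 79%, with every replicate also reaching it, limit read from the data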
AHR act cf: human AHR activation, confirmation; shares compounds with AHR activator; human cells, AHR-responsive luciferase reporter, luminescence; activation, % at 9 µM; 2,300 compounds, 87% hits; AID 2845; in the data active = activation above about 49%;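 note: HepG2 hepatoma cells carrying a DRE-driven firefly luciferase reporter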
PXR act counter: PXR activation, counter-screen for AHR activators. shares compounds with AHR activator. cell-based PXR reporter, luciferase luminescence. activation, % at 11.6 µM. 2,300 compounds, 88% hits; in the data active = activation above about 11%;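 note: human hepatoma DPX-2 cells expressing full-length human PXR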
Each line names hits and unclear results; the compound was inactive in the other large screens (follow-up assays come after a bar, where shown).

CC(C)c1ccc(N(CC(=O)NC(C)(C)C)C(=O)CCC(=O)Nc2nccs2)cc1	none
O=C(NC(=S)Nc1ccccc1N1CCCCC1)c1ccco1	none
CC1CCN(CC(CS(=O)(=O)c2ccc([N+](=O)[O-])cc2)N2CCC(C)CC2)CC1 (centres undefined)	none
Brc1ccc(-c2csc(Nc3nc(-c4ccc(Br)cc4)cs3)n2)cc1	AHR activator 84.6 | AHR act cf 116.1 | PXR act counter 16.8
CC(=O)c1ccc(OC(=O)CCc2ccccc2)cc1	none
C/C(=N\NC(=O)c1ccc(C(=O)N/N=C(\C)c2ccco2)o1)c1ccco1	AHR activator 108 | AHR act cf inactive | PXR act counter inactive
O=C1c2ccccc2C(=O)N1CC1=CCS(=O)(=O)C1	none
C=CCn1c(O)c(N=NC(=O)CNC(=O)c2ccco2)c2ccccc21	none
COc1ccccc1Nc1nc(NCCO)nc(N)c1[N+](=O)[O-]	AHR activator 97 | AHR act cf 128
N#C/C(=C/c1ccc(Sc2nc3ccccc3[nH]2)o1)c1cccc(Br)c1	AHR activator 82.6 | AHR act cf inactive | PXR act counter 83.7
Cc1ccccc1CN1C2=NCCCN2c2ccccc21	none
[O-]/[N+](=C\c1ccncc1)c1ccc(Br)cc1	AHR activator 123 | AHR act cf 130 | PXR act counter 16
CCn1cc(Br)c(C(=O)Nc2ccc(F)cc2F)n1	AHR activator 99 (no result: SUMO Mot1 rescue) | AHR act cf 130 | PXR act counter 13
Cc1ccc2oc(-c3cccc(N)c3)nc2c1	AHR activator 110 | AHR act cf 107 | PXR act counter 10
CCOc1ccc2[nH]c3c(NCC(C)C)ncnc3c2c1	AHR activator 100, ALR inh inconclusive | AHR act cf 101 | PXR act counter 49
Cn1c(COc2ccccc2)nnc1SCC(=O)Nc1ccc(N2CCOCC2)cc1	none
Cc1c(C(=O)O/N=C(\N)c2ccccn2)cccc1[N+](=O)[O-]	AHR activator 97 (no result: ALR inh) | AHR act cf 92 | PXR act counter 12
Fc1ccc2cnc(-c3cccnc3)cc2c1	AHR activator 89 | AHR act cf 87 | PXR act counter 26
O=c1c2ccccc2cnn1-c1ccc(Cl)cc1	AHR activator 133 (no result: ALR inh) | AHR act cf 117 | PXR act counter 47
Cc1cc(C)nc(N(C#N)CC(=O)c2ccccc2)n1	none
O=C(Nc1ccc(-c2nc3cccnc3s2)cc1)c1ccc(Cl)nc1	AHR activator 86 | AHR act cf inactive | PXR act counter 11
COc1ccccc1NS(=O)(=O)c1cccc(C(=O)N2CCCCCCC2)c1	none
COC(=O)c1cc(NS(=O)(=O)c2ccc(F)cc2)ccc1N1CCOCC1	none
CC(C)OC(=O)/C(=C/c1ccc2c(c1)c1ccccc1n2C)NC(=O)c1ccccc1	AHR activator 79.7 | AHR act cf 97.0 | PXR act counter 182.9
O=C(CNS(=O)(=O)c1ccccc1)N/N=C\c1ccc(Cl)cc1	none (no result: ALR inh)
C/C(=N\O)C1CC(CC(=O)O)C1(C)C (centres undefined)	none
Cc1oc(-c2ccc3ccccc3c2)nc1CN(C)C(C)c1ccncn1 (centres undefined)	AHR activator 115 | AHR act cf 98 | PXR act counter 43
O=C(NCC1CCCO1)c1ccc(N2C(=O)C3CCCCC3C2=O)cc1 (centres undefined)	none
O=C(N/C(=C\c1ccccc1)C(=O)N1CCOCC1)c1ccccc1Cl	none
N#CC1=C(N)Oc2n[nH]c(-c3ccc(F)cc3)c2C1c1cccc(OC(=O)N2CCOCC2)c1 (centres undefined)	AHR activator 106.2 | AHR act cf 115.4 | PXR act counter 31.6
[O-][n+]1onc2c3cc(-c4ccccc4)nnc3ccc21	AHR activator 88 | AHR act cf 108
Cc1ccc(SCCC(=O)NCCSCc2ccccc2C)cc1	none
CC(NC(=O)c1c(F)cccc1Cl)c1ccc(-n2ccnc2)cc1 (centres undefined)	AHR activator 127 | AHR act cf 64 | PXR act counter 19
CC(=O)c1c(C)nc(-c2ccc(Cl)cc2)nc1N=CN(C)C	AHR activator 90 (no result: ALR inh) | AHR act cf 98 | PXR act counter 35
O=C(/C=C/c1ccccc1)NC(N1CCOCC1)C(Cl)(Cl)Cl (centres undefined)	none
O=c1c(Cl)c2oc3ccccc3nc-2c2ccccc12	AHR activator 81.0 | AHR act cf 122.8 | PXR act counter 15.8
O=C(O)COn1c(-c2ccccc2)nc2ccc([N+](=O)[O-])cc21	AHR activator 141 | AHR act cf 53
Cc1ccc(/C=N/NC(=O)c2cccs2)s1	AHR activator 130.0 | AHR act cf inactive | PXR act counter 27.5
O=C1/C(=C2\C(=O)N(Cc3ccc(F)cc3)c3ccccc32)SC(=S)N1CCS(=O)(=O)O	none
CC(=O)N1CCN(S(=O)(=O)c2ccc(F)c(Cl)c2)CC1	none
N/C(=N\OC(=O)c1ccc(Cl)cc1[N+](=O)[O-])c1cccnc1	AHR activator 90 | AHR act cf 91 | PXR act counter 15
CCn1cnc2cc(NCc3ccc(Br)cc3)ccc21	AHR activator 107.3, ALR inh 86.3 | AHR act cf 112.8 | PXR act counter 45.8
O=C1NCC2=C1C(c1ccccc1)Nc1ccccc1N2 (centres undefined)	none
Brc1ccc(-c2csc(-c3ccncc3)n2)cc1	AHR activator 101.2 | AHR act cf 102.1 | PXR act counter 10.7
NC1=NC(=O)/C(=C/c2ccc(-c3ccc(S(N)(=O)=O)cc3)o2)S1	AHR activator 121 | AHR act cf 88 | PXR act counter 16
Fc1cc(Br)ccc1Nc1nc2ccccc2n2nnnc12	AHR activator 131 | AHR act cf 125 | PXR act counter 28
CCn1cc(C(=O)Nc2ncccc2O)c(=O)c2cc(F)c(N3CCN(C(=O)c4ccco4)CC3)cc21	none
Cc1ccc(NC(=O)[C@@H]2CCCN2S(=O)(=O)c2ccc(Cl)cc2)cc1	none
O=C(Nc1ccc(Cl)cc1)[C@@H]1[C@@H]2C(=O)N(c3ccc(Cl)cc3)C(=O)[C@@H]2[C@H]2C=CC=NN21	AHR activator 98 | AHR act cf 63 | PXR act counter 13
COCCNC(=S)N/N=C(\C)c1ccc2cc(OC)ccc2c1	none
N/C(=N\c1nc2ccccc2o1)NC(=O)c1ccccc1	AHR activator 184.2 | AHR act cf 180.2 | PXR act counter 94.5
c1ccc(-c2noc(-c3cccc4ccccc34)n2)nc1	AHR activator 103 | AHR act cf inactive | PXR act counter inactive
O=C(N/N=C/c1cccc(Oc2ccccc2)c1)c1ccncc1	none

Screens: PubChem, several laboratories
